Whole data set: some 16,000 sequences, median “rpm ratio (pull-down/input)” near 0.94, cut for the highest 2% near 1.7. The full list was thinned out, with the highest values kept by preference.

The target of this test is T1, MBP-FoxP1dN (Mus musculus, UniProt P58462 326-579).
T1 sequence: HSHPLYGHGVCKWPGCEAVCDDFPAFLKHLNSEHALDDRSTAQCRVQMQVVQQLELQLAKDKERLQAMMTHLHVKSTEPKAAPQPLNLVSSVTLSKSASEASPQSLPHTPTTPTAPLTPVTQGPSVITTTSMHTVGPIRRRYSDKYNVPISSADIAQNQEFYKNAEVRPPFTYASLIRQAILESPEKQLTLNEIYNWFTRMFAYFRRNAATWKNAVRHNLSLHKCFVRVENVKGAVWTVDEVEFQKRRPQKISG
The test can be described thus: PD-seq (MBP pull-down with sequencing); 20 mM Tris-HCl pH 7.5, 100 mM NaCl, 1.5 mM MgCl2, 0.4 uM protein, 0.1 uM dsDNA library, 30 min, room temperature, amylose pull-down; high values mean tight binding. Conditions: protein: recombinant; tags: His6-MBP; chain copies: 2; dsDNA, one strand shown. Put shortly:
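The N-terminus-lacking fragment of mouse FoxP3 or FoxP1 carried a His6-MBP tag and was expressed in E. coli. At 0.4 µM it was incubated with 0.1 µM Klenow-filled degenerate double-stranded DNA library for 30 min at room temperature in Tris pH 7.5 buffer with NaCl and MgCl2, and complexes were caught on amylose resin, washed three times, released with proteinase K, PCR-barcoded and Illumina-sequenced. Binding is reads-per-million enrichment of pull-down over input with replicates pooled.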
Regarding “GATGATTGTTCTCCCAGCTGATGAATTTGGTATGTCGAGTAAACAAATTTTCCTAATCTTTCTGTTCAAGCGCCATCTAC”, the binding signal is 0.971 RPM ratio (pull-down/input).

For “GATGATTGTTCTCCCAGCTGATGAATTTGTTGCTTCGAGTAAACAAATTTTCCTAATCTTTCTGTTCAAGCGCCATCTAC”, the binding signal was 1.54 RPM ratio (pull-down/input).

Turning to “GATGATTGTTCTCCCAGCTGATGAATTCACCGCCTCGAGTAAACAAATTTTCCTAATCTTTCTGTTCAAGCGCCATCTAC”, the binding signal is 0.899 RPM ratio (pull-down/input).

Regarding “GATGATTGTTCTCCCAGCTGATGAATTACAATAATCGAGTAAACAAATTTTCCTAATCTTTCTGTTCAAGCGCCATCTAC”, the binding signal was 1.83 RPM ratio (pull-down/input).

On to “GATGATTGTTCTCCCAGCTGATGAATTTTATAGGTCGAGTAAACAAATTTTCCTAATCTTTCTGTTCAAGCGCCATCTAC”, for which the binding signal was 0.796 RPM ratio (pull-down/input).

“GATGATTGTTCTCCCAGCTGATGAATTCTGACTTTCGAGTAAACAAATTTTCCTAATCTTTCTGTTCAAGCGCCATCTAC”: the binding signal was 0.897 RPM ratio (pull-down/input).

On to “GATGATTGTTCTCCCAGCTGATGAATTAGCAACTTCGAGTAAACAAATTTTCCTAATCTTTCTGTTCAAGCGCCATCTAC”, for which the binding signal was 1.12 RPM ratio (pull-down/input).

For the sequence “GATGATTGTTCTCCCAGCTGATGAATTTGTAATATCGAGTAAACAAATTTTCCTAATCTTTCTGTTCAAGCGCCATCTAC”, the binding signal is 1.36 RPM ratio (pull-down/input).

For the sequence “GATGATTGTTCTCCCAGCTGATGAATTTTTTATTTCGAGTAAACAAATTTTCCTAATCTTTCTGTTCAAGCGCCATCTAC”, the binding signal was 1.04 RPM ratio (pull-down/input).

As for “GATGATTGTTCTCCCAGCTGATGAATTTACTAAGTCGAGTAAACAAATTTTCCTAATCTTTCTGTTCAAGCGCCATCTAC”, the binding signal is 1.29 RPM ratio (pull-down/input).

For “GATGATTGTTCTCCCAGCTGATGAATTCGACCGATCGAGTAAACAAATTTTCCTAATCTTTCTGTTCAAGCGCCATCTAC”, the binding signal was 0.823 RPM ratio (pull-down/input).

Turning to “GATGATTGTTCTCCCAGCTGATGAATTGGCTATATCGAGTAAACAAATTTTCCTAATCTTTCTGTTCAAGCGCCATCTAC”, the binding signal is 0.923 RPM ratio (pull-down/input).

In the case of “GATGATTGTTCTCCCAGCTGATGAATTCCTATTATCGAGTAAACAAATTTTCCTAATCTTTCTGTTCAAGCGCCATCTAC”, the binding signal was 1.33 RPM ratio (pull-down/input).

As for “GATGATTGTTCTCCCAGCTGATGAATTTACGTAATCGAGTAAACAAATTTTCCTAATCTTTCTGTTCAAGCGCCATCTAC”, the binding signal was 1.82 RPM ratio (pull-down/input).

On to “GATGATTGTTCTCCCAGCTGATGAATTCTTTGCATCGAGTAAACAAATTTTCCTAATCTTTCTGTTCAAGCGCCATCTAC”, for which the binding signal was 1.26 RPM ratio (pull-down/input).

On to “GATGATTGTTCTCCCAGCTGATGAATTTTTACTATCGAGTAAACAAATTTTCCTAATCTTTCTGTTCAAGCGCCATCTAC”, for which the binding signal is 1.1 RPM ratio (pull-down/input).

As to “GATGATTGTTCTCCCAGCTGATGAATTTCGCATGTCGAGTAAACAAATTTTCCTAATCTTTCTGTTCAAGCGCCATCTAC”, the binding signal is 0.944 RPM ratio (pull-down/input).

As to “GATGATTGTTCTCCCAGCTGATGAATTTATATGATCGAGTAAACAAATTTTCCTAATCTTTCTGTTCAAGCGCCATCTAC”, the binding signal is 1.14 RPM ratio (pull-down/input).

For the sequence “GATGATTGTTCTCCCAGCTGATGAATTTTTGTTATCGAGTAAACAAATTTTCCTAATCTTTCTGTTCAAGCGCCATCTAC”, the binding signal was 2.35 RPM ratio (pull-down/input).

As for “GATGATTGTTCTCCCAGCTGATGAATTATGTTTTTCGAGTAAACAAATTTTCCTAATCTTTCTGTTCAAGCGCCATCTAC”, the binding signal was 2.19 RPM ratio (pull-down/input).

In the case of “GATGATTGTTCTCCCAGCTGATGAATTTTTTGCATCGAGTAAACAAATTTTCCTAATCTTTCTGTTCAAGCGCCATCTAC”, the binding signal was 1.45 RPM ratio (pull-down/input).

Take “GATGATTGTTCTCCCAGCTGATGAATTTGTTGTATCGAGTAAACAAATTTTCCTAATCTTTCTGTTCAAGCGCCATCTAC”: the binding signal was 2.21 RPM ratio (pull-down/input).

For “GATGATTGTTCTCCCAGCTGATGAATTCAATTTGTCGAGTAAACAAATTTTCCTAATCTTTCTGTTCAAGCGCCATCTAC”, the binding signal is 1.07 RPM ratio (pull-down/input).

Take “GATGATTGTTCTCCCAGCTGATGAATTAGTAGTATCGAGTAAACAAATTTTCCTAATCTTTCTGTTCAAGCGCCATCTAC”: the binding signal is 1.2 RPM ratio (pull-down/input).

For the sequence “GATGATTGTTCTCCCAGCTGATGAATTATGACTGTCGAGTAAACAAATTTTCCTAATCTTTCTGTTCAAGCGCCATCTAC”, the binding signal was 0.934 RPM ratio (pull-down/input).

As for “GATGATTGTTCTCCCAGCTGATGAATTAAACAACTCGAGTAAACAAATTTTCCTAATCTTTCTGTTCAAGCGCCATCTAC”, the binding signal is 1.84 RPM ratio (pull-down/input).

In the case of “GATGATTGTTCTCCCAGCTGATGAATTACTGATGTCGAGTAAACAAATTTTCCTAATCTTTCTGTTCAAGCGCCATCTAC”, the binding signal is 1.37 RPM ratio (pull-down/input).

Turning to “GATGATTGTTCTCCCAGCTGATGAATTGAACTTTTCGAGTAAACAAATTTTCCTAATCTTTCTGTTCAAGCGCCATCTAC”, the binding signal was 0.887 RPM ratio (pull-down/input).

For the sequence “GATGATTGTTCTCCCAGCTGATGAATTGGTTGTGTCGAGTAAACAAATTTTCCTAATCTTTCTGTTCAAGCGCCATCTAC”, the binding signal was 1.2 RPM ratio (pull-down/input).

Turning to “GATGATTGTTCTCCCAGCTGATGAATTACTAATGTCGAGTAAACAAATTTTCCTAATCTTTCTGTTCAAGCGCCATCTAC”, the binding signal is 1.28 RPM ratio (pull-down/input).

Turning to “GATGATTGTTCTCCCAGCTGATGAATTTAGGAGATCGAGTAAACAAATTTTCCTAATCTTTCTGTTCAAGCGCCATCTAC”, the binding signal is 0.968 RPM ratio (pull-down/input).

On to “GATGATTGTTCTCCCAGCTGATGAATTGTATTTGTCGAGTAAACAAATTTTCCTAATCTTTCTGTTCAAGCGCCATCTAC”, for which the binding signal is 2.5 RPM ratio (pull-down/input).

Values taken from PMC12820563, “FoxP3 forms a head-to-head dimer in vivo and stabilizes its multimerization on adjacent microsatellites”.
